Here are results for six compounds from PubChem BioAssay (EPA / NIEHS).

Molecules are shown by their SMILES. Where “and” joins values, the source holds several entries; their conditions need not be identical. Equal values may be shown once. Calls of active or inactive are those of the source. Rule for the calls: active = hit-call score of the fitted dose curve at least 0.9, where 1 is the maximum; inactive = score below 0.9.

Read-out in experiment [1]: Interleukin-8 (IL8), CXCL8 (gene 3576)
The experiment can be described thus: BSK_CASM3C_IL8: BioMAP Diversity Plus: CASM3C Assay for Interleukin-8 (IL8) Biomarker Activity (AID 2283042).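 Note: IL-8 protein level quantified by ELISA.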 To be noted: primary human coronary artery smooth muscle cells; actives raise or lower the signal.

Read-out in experiment [2]: Human Leukocyte Antigen - DR isotype (HLADR), HLA-DRA (gene 3122)
The experiment can be described thus: BSK_CASM3C_HLADR: BioMAP Diversity Plus: CASM3C Assay for Human Leukocyte Antigen - DR isotype (HLADR) Biomarker Activity (AID 2283043).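 Note: cell-surface HLA-DR protein level quantified by ELISA.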 To be noted: primary human coronary artery smooth muscle cells; actives raise or lower the signal.

Read-out in experiment [3]: Monocyte Chemoattractant Protein-1 (MCP1), CCL2 (gene 6347)
The experiment can be described thus: BSK_CASM3C_MCP1: BioMAP Diversity Plus: CASM3C Assay for Monocyte Chemoattractant Protein-1 (MCP1) Biomarker Activity (AID 2283046).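 Note: MCP-1 level quantified by ELISA 24 h after dosing.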 To be noted: primary human coronary artery smooth muscle cells; actives raise or lower the signal.

The nature of experiment [4]: BSK_CASM3C_Proliferation: Cell Proliferation Assessment in the BioMAP Diversity Plus: CASM3C Assay (AID 2283047).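 Note: sulforhodamine B total protein stain as relative cell number at 560 nm; sub-confluent cells exposed 48 h before staining; fitted both ways against DMSO so gain or loss of cell number.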 As to conditions: primary human coronary artery smooth muscle cells.
The nature of experiment [5]: BSK_CASM3C_SRB: Viability Assessment in the BioMAP Diversity Plus: CASM3C Assay (AID 2283050).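 Note: total protein by SRB staining as cytotoxicity measure in parallel cultures; cells exposed to compound for 24 h.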 As to conditions: primary human coronary artery smooth muscle cells.
Read-out in experiment [6]: Interferon-gamma inducible Protein 10 (IP10), CXCL10 (gene 3627)
Briefly: BSK_hDFCGF_IP10: BioMAP Diversity Plus: hDFCGF Assay for Interferon-gamma inducible Protein 10 (IP10) Biomarker Activity (AID 2283053). As to conditions: primary human foreskin fibroblasts; actives raise or lower the signal. An outline of the steps:
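Primary foreskin fibroblasts, human; 24 h compound exposure; IP-10 by ELISA; bidirectional fit vs DMSO.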

Read-out in experiment [7]: Interleukin-8 (IL8), CXCL8 (gene 3576)
Briefly: BSK_hDFCGF_IL8: BioMAP Diversity Plus: hDFCGF Assay for Interleukin-8 (IL8) Biomarker Activity (AID 2283058). As to conditions: primary human foreskin fibroblasts; actives raise or lower the signal. The method in brief:
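hDFCGF human dermal fibroblasts; 24 h chemical exposure; IL-8 by ELISA; bidirectional curve fit vs DMSO baseline; gain or loss of signal scored.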

Experiment [8] in a line: BSK_hDFCGF_Proliferation: Cell Proliferation Assessment in the BioMAP Diversity Plus: hDFCGF Assay (AID 2283059).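 Note: curves fitted for both rise and fall of signal versus DMSO baseline.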 As to conditions: primary human foreskin fibroblasts. The method in brief:
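Sub-confluent human foreskin fibroblast cultures receive test chemical […]. Relative cell number is quantified by sulforhodamine B staining (0.1%, after 10% TCA fixation) at 560 nm, with bidirectional fitting referenced to DMSO.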

Read-out in experiment [9]: Macrophage colony-stimulating factor (MCSF), CSF1 (gene 1435)
Briefly: BSK_hDFCGF_MCSF: BioMAP Diversity Plus: hDFCGF Assay for Macrophage colony-stimulating factor (MCSF) Biomarker Activity (AID 2283060). To be noted: AC50: primary human foreskin fibroblasts, actives raise or lower the signal unless noted; outcome: primary human foreskin fibroblasts, actives raise or lower the signal unless noted. An outline of the steps:
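Human foreskin primary fibroblasts were treated with test chemical for 24 h, and M-CSF was then measured by ELISA. Data were fitted bidirectionally against DMSO as the negative control and activity baseline.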

A short description of experiment [10]: BSK_hDFCGF_SRB: Viability Assessment in the BioMAP Diversity Plus: hDFCGF Assay (AID 2283061).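 Note: cells exposed to compound for 24 h before the read.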 As to conditions: primary human foreskin fibroblasts. The method in brief:
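Human foreskin primary fibroblasts were treated with compound and assessed 24 h after dosing. Total protein was measured by sulforhodamine B staining (0.1% SRB after 10% TCA fixation, 560 nm read) as a cytotoxicity marker, with bidirectional fitting against DMSO baseline.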

Read-out in experiment [11]: TIMP metallopeptidase inhibitor 1 (TIMP1), TIMP1 (gene 7076)
The experiment can be described thus: BSK_hDFCGF_TIMP1: BioMAP Diversity Plus: hDFCGF Assay for TIMP metallopeptidase inhibitor 1 (TIMP1) Biomarker Activity (AID 2283062). As to conditions: primary human foreskin fibroblasts; actives raise or lower the signal. An outline of the steps:
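Primary human foreskin fibroblasts in the hDFCGF system were dosed with compound for 24 h, then TIMP-1 was measured by ELISA. Activity was fitted bidirectionally relative to DMSO control; parallel SRB staining assessed cytotoxicity.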

Read-out in experiment [12]: Monokine induced gamma interferon (MIG), CXCL9 (gene 4283)
The experiment can be described thus: BSK_hDFCGF_MIG: BioMAP Diversity Plus: hDFCGF Assay for Monokine induced gamma interferon (MIG) Biomarker Activity (AID 2283063). As to conditions: primary human foreskin fibroblasts; actives raise or lower the signal. An outline of the steps: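 ELISA read-out of MIG from primary human dermal fibroblasts 24 h post-dosing. Gain or loss of signal fitted bidirectionally, DMSO as baseline.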

Read-out in experiment [13]: Matrix Metallopeptidase 1 (MMP1), MMP1 (gene 4312)
Briefly: BSK_hDFCGF_MMP1: BioMAP Diversity Plus: hDFCGF Assay for Matrix Metallopeptidase 1 (MMP1) Biomarker Activity (AID 2283064). To be noted: primary human foreskin fibroblasts; actives raise or lower the signal. The method in brief:
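Primary human foreskin fibroblasts in the hDFCGF system were dosed with test chemical, and MMP1 was measured by ELISA 24 h later. Values come from bidirectional curve fitting against the DMSO baseline.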

Read-out in experiment [14]: Plasminogen activator inhibitor-1 (PAI1), SERPINE1 (gene 5054)
Briefly: BSK_hDFCGF_PAI1: BioMAP Diversity Plus: hDFCGF Assay for Plasminogen activator inhibitor-1 (PAI1) Biomarker Activity (AID 2283066). To be noted: primary human foreskin fibroblasts; actives raise or lower the signal. The method in brief: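 Primary dermal fibroblasts (human foreskin), hDFCGF system; compound 24 h; PAI-1 by ELISA; bidirectional fit vs DMSO control.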

Read-out in experiment [15]: Interferon-gamma inducible Protein 10 (IP10), CXCL10 (gene 3627)
The experiment can be described thus: BSK_KF3CT_IP10: BioMAP Diversity Plus: KF3CT Assay for Interferon-gamma inducible Protein 10 (IP10) Biomarker Activity (AID 2283068). As to conditions: primary human keratinocytes with fibroblasts; actives raise or lower the signal. The method in brief:
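ELISA read-out of IP-10 after 24 h chemical dosing of human skin primary co-culture (keratinocytes, foreskin fibroblasts). Gain or loss of signal relative to DMSO, bidirectional curve fit.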

Experiment [16] can be described thus: BSK_KF3CT_SRB: Viability Assessment in the BioMAP Diversity Plus: KF3CT Assay (AID 2283069).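 Note: fitted for both signal gain and loss against DMSO baseline.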 As to conditions: primary human keratinocytes with fibroblasts. The method in brief: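 Human primary keratinocyte plus foreskin fibroblast co-culture exposed to chemicals for 24 h. Total protein measured by 0.1% sulforhodamine B staining after 10% TCA fixation, read at 560 nm; bidirectional fitting versus DMSO baseline.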

Read-out in experiment [17]: TIMP metallopeptidase inhibitor 2 (TIMP2), TIMP2 (gene 7077)
The experiment can be described thus: BSK_KF3CT_TIMP2: BioMAP Diversity Plus: KF3CT Assay for TIMP metallopeptidase inhibitor 2 (TIMP2) Biomarker Activity (AID 2283071). To be noted: primary human keratinocytes with fibroblasts; actives raise or lower the signal. The method in brief: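 Cells: human keratinocytes co-cultured with foreskin fibroblasts. Treat with chemical, 24 h. Measure TIMP-2 by ELISA; fit curves bidirectionally vs DMSO baseline.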

Read-out in experiment [18]: C-C motif chemokine 2 (Homo sapiens) (UniProt P13500)
Briefly: BSK_KF3CT_MCP1: BioMAP Diversity Plus: KF3CT Assay for Monocyte Chemoattractant Protein 1 (MCP1/CCL2) Biomarker Activity (AID 2283073). To be noted: primary human keratinocytes with fibroblasts; actives raise or lower the signal. An outline of the steps:
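Human keratinocyte plus foreskin fibroblast primary co-culture exposed to chemical for 24 h. MCP-1 levels measured by ELISA. Bidirectional curve fitting relative to DMSO negative control as baseline.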

Read-out in experiment [19]: Matrix Metallopeptidase 9 (MMP9), MMP9 (gene 4318)
The experiment can be described thus: BSK_KF3CT_MMP9: BioMAP Diversity Plus: KF3CT Assay for Matrix Metallopeptidase 9 (MMP9) Biomarker Activity (AID 2283074).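 For AC50: MMP9 protein level quantified by ELISA in the co-culture.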 As to conditions: primary human keratinocytes with fibroblasts; actives raise or lower the signal. The method in brief: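 Keratinocyte plus foreskin fibroblast human primary skin co-culture was dosed with chemical and MMP-9 was quantified by ELISA 24 h later. Bidirectional curve fitting used DMSO as negative control and activity baseline.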

Read-out in experiment [20]: urokinase plasminogen activator (uPA), PLAU (gene 5328)
Briefly: BSK_KF3CT_uPA: BioMAP Diversity Plus: KF3CT Assay for urokinase plasminogen activator (uPA) Biomarker Activity (AID 2283075). As to conditions: primary human keratinocytes with fibroblasts; actives raise or lower the signal. The method in brief: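 Human keratinocyte plus foreskin fibroblast primary co-culture exposed to chemical for 24 h. uPA levels were quantified by ELISA, and activity was fitted bidirectionally against a DMSO negative-control baseline.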

A word on the AC50: it is the concentration giving half of the maximal activity seen.

`CC(C)C1OCCN1CCOC(=O)NCCCCCCNC(=O)OCCN1CCOC1C(C)C` (stereo not given): the result in [1], in experiment [2], in experiment [3], in experiment [4], in [5] and in [6] was inactive. The result in [7], in experiment [8], in experiment [9], in experiment [10], in experiment [11] and in experiment [12] was inactive. The outcome in [13], in [14], in [15], in [16], in experiment [17] and in [18] was inactive. The outcome in experiment [19] and in experiment [20] was inactive.
Consider `Oc1cccc2ccccc12`, for which the outcome in experiment [1], in [2], in experiment [3], in experiment [4], in experiment [5] and in experiment [6] was inactive. Further, the result in experiment [7], in experiment [9], in experiment [10], in [11], in [12] and in experiment [13] was inactive. The result in experiment [14], in [15], in [16], in experiment [17], in experiment [18] and in experiment [19] was inactive. In addition, the outcome in [20] was inactive. The AC50 in [8] is 13.3 µM (active).
For the compound `Cc1c(C(N)=O)cc([N+](=O)[O-])cc1[N+](=O)[O-]`, the result in [1], in experiment [2], in experiment [3], in experiment [4], in experiment [5] and in experiment [6] was inactive. Besides, the result in experiment [7], in experiment [8], in experiment [9], in [10], in [11] and in experiment [12] was inactive. The outcome in [13], in experiment [14], in experiment [15], in experiment [16], in experiment [17] and in experiment [18] was inactive. Moreover, the result in experiment [19] and in experiment [20] was inactive.
As for `O=[N+]([O-])c1cc(S(=O)(=O)Nc2ccccc2)ccc1Nc1ccccc1`, the outcome in experiment [1], in experiment [2], in experiment [3], in experiment [4] and in [5] was inactive. Also, the AC50 was 29.8 µM (active) and 31.5 µM (active) in [6]; 38.9 µM (active) and 36.7 µM (active) in experiment [7]; 14 µM (active) and 14.3 µM (active) in experiment [8]; 29.3 µM (active) and 29.5 µM (active) in experiment [9]; 27.7 µM (active) and 29 µM (active) in experiment [10]; 30.3 µM (active) and 29.5 µM (active) in experiment [11]. The AC50 in experiment [12] is 31 µM (active) and 31.3 µM (active); in experiment [13], 30.9 µM (active) and 36.7 µM (active); in experiment [14] it was 26.6 µM (active) and 25.4 µM (active); in experiment [15], 30.2 µM (active) and 32.4 µM (active); in [16] it was 34.6 µM (active); in [17], 32.6 µM (active) and 30.4 µM (active). In addition, the AC50 in [18] is 25.3 µM (active) and 23.6 µM (active); in experiment [19], 31.5 µM (active) and 29.5 µM (active); in experiment [20], 32.8 µM (active) and 32.9 µM (active).
For `OC(C(F)(F)F)(C(F)(F)F)C(O)(C(F)(F)F)C(F)(F)F`, the result in [1], in experiment [3], in experiment [7], in [10], in [11] and in experiment [13] was inactive. Besides, the outcome in experiment [20] was inactive. Besides, the concentration at half-maximal activity (AC50) in experiment [2] is 18.7 µM (active) and 7.57 µM (active); in experiment [4] it was 27.7 µM (active) and 28.9 µM (active); in experiment [5] it was 30 µM (active) and 26.9 µM (active); in experiment [6], 20.1 µM (active) and 23.8 µM (active); in experiment [8] it was 15.5 µM (active) and 16.8 µM (active); in [9] it was 14.3 µM (active) and 19.2 µM (active). The AC50 was 30 µM (active) in [12]; 33.1 µM (active) and 33.8 µM (active) in experiment [14]; 48.7 µM (active) and 47.2 µM (active) in [15]; 46.9 µM (active) and 58.2 µM (active) in experiment [16]; 50.7 µM (active) and 51.8 µM (active) in [17]; 7.89 µM (active) and 7.97 µM (active) in experiment [18]. Moreover, the AC50 in [19] is 43 µM (active) and 46.1 µM (active).
With `COc1ccccc1Oc1c(NS(=O)(=O)c2ccc(C(C)(C)C)cc2)nc(-c2ncccn2)nc1OCCO`, the outcome in experiment [1], in [2], in experiment [3], in experiment [4], in experiment [5] and in experiment [6] was inactive. For the same compound, the result in [7], in experiment [9], in experiment [10], in [11], in experiment [12] and in experiment [13] was inactive. Also, the outcome in experiment [14], in [15], in experiment [16], in experiment [17], in experiment [18] and in experiment [19] was inactive. In addition, in [20], the outcome was inactive. Besides, in experiment [8], the AC50 is 20 µM (active) and 15.3 µM (active).
